# According to the supplement of paper PMC6897291:
# Columns and labels:
# U-2932 = assay: growth inhibition by drug plus 177Lu-lilotomab satetraxetan (1 - RLU/untreated control) (fraction); higher = stronger inhibition; settings: 177Lu-lilotomab satetraxetan 1 ug/ml
# Summary of the method: (§1)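 With or without 18 h pretreatment by a radiolabelled anti-CD37 antibody conjugate (~600 MBq/mg; 0.5 µg/ml RIVA, 1 µg/ml U-2932), RIVA and U-2932 cells were washed and plated at 3,000 cells/well. Pre-printed compound doses were 10/100 nM for RIVA and 10/1,000 nM for U-2932. Growth inhibition uses RealTime-Glo RLU relative to the untreated no-drug wells. The calculation is 1 − RLU/mean of 48 such wells per plate, with reads daily from day 3 after 1 h at 37°C.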
# RIVA [1] = assay: as above; settings: 177Lu-lilotomab satetraxetan 0.5 ug/ml
# Summary of the method: as §1
# RIVA [2] = assay: growth inhibition by drug alone (1 - RLU/untreated control) (fraction); higher = stronger inhibition; settings: 177Lu-lilotomab satetraxetan 0 ug/ml
# Summary of the method: as §1
SMILES,"growth inhibition by drug plus 177Lu-lilotomab satetraxetan (U-2932; 10 nM, time (day): 3)","growth inhibition by drug plus 177Lu-lilotomab satetraxetan (U-2932; 10 nM, time (day): 4)","growth inhibition by drug plus 177Lu-lilotomab satetraxetan (U-2932; 10 nM, time (day): 5)","growth inhibition by drug plus 177Lu-lilotomab satetraxetan (U-2932; 10 nM, time (day): 6)","growth inhibition by drug plus 177Lu-lilotomab satetraxetan (U-2932; 1000 nM, time (day): 3)","growth inhibition by drug plus 177Lu-lilotomab satetraxetan (U-2932; 1000 nM, time (day): 4)","growth inhibition by drug plus 177Lu-lilotomab satetraxetan (U-2932; 1000 nM, time (day): 5)","growth inhibition by drug plus 177Lu-lilotomab satetraxetan (U-2932; 1000 nM, time (day): 6)","growth inhibition by drug plus 177Lu-lilotomab satetraxetan (RIVA [1]; 10 nM, time (day): 3)","growth inhibition by drug plus 177Lu-lilotomab satetraxetan (RIVA [1]; 10 nM, time (day): 4)","growth inhibition by drug plus 177Lu-lilotomab satetraxetan (RIVA [1]; 10 nM, time (day): 5)","growth inhibition by drug plus 177Lu-lilotomab satetraxetan (RIVA [1]; 10 nM, time (day): 6)","growth inhibition by drug plus 177Lu-lilotomab satetraxetan (RIVA [1]; 100 nM, time (day): 3)","growth inhibition by drug plus 177Lu-lilotomab satetraxetan (RIVA [1]; 100 nM, time (day): 4)","growth inhibition by drug plus 177Lu-lilotomab satetraxetan (RIVA [1]; 100 nM, time (day): 5)","growth inhibition by drug plus 177Lu-lilotomab satetraxetan (RIVA [1]; 100 nM, time (day): 6)","growth inhibition by drug alone (RIVA [2]; 10 nM, time (day): 3)","growth inhibition by drug alone (RIVA [2]; 10 nM, time (day): 4)","growth inhibition by drug alone (RIVA [2]; 10 nM, time (day): 5)","growth inhibition by drug alone (RIVA [2]; 10 nM, time (day): 6)","growth inhibition by drug alone (RIVA [2]; 100 nM, time (day): 3)","growth inhibition by drug alone (RIVA [2]; 100 nM, time (day): 4)","growth inhibition by drug alone (RIVA [2]; 100 nM, time (day): 5)","growth inhibition by drug alone (RIVA [2]; 100 nM, time (day): 6)"
CC(=O)O[C@@]12CO[C@@H]1C[C@H](O)[C@@]1(C)C(=O)[C@H](O)C3=C(C)[C@@H](OC(=O)[C@H](O)[C@@H](NC(=O)OC(C)(C)C)c4ccccc4)C[C@@](O)([C@@H](OC(=O)c4ccccc4)[C@H]21)C3(C)C [Docetaxel (Taxotere)],0.96,0.971,0.977,0.983,0.966,0.977,0.982,0.985,0.968,0.982,0.985,0.988,0.967,0.979,0.985,0.987,–,–,–,–,–,–,–,–
O=C(c1cc(Cc2n[nH]c(=O)c3ccccc23)ccc1F)N1CCN(C(=O)C2CC2)CC1 [Olaparib (AZD2281)],-0.0255,0.035,0.0896,0.188,0.0503,0.108,0.156,0.315,0.539,0.593,0.618,0.613,0.39,0.482,0.505,0.533,-0.144,-0.15,-0.137,-0.143,-0.228,-0.239,-0.25,-0.231
c1ccc2c(-c3cnn4cc(-c5ccc(N6CCNCC6)cc5)cnc34)ccnc2c1,-0.113,-0.0441,0.0116,0.0932,-0.0291,-0.0174,0.0152,0.209,0.399,0.521,0.544,0.537,0.307,0.408,0.431,0.436,-0.24,-0.273,-0.265,-0.249,-0.167,-0.254,-0.224,-0.213
CC1(CN2CCC(n3c(=O)[nH]c4ccccc43)CC2)OCc2ccccc2-n2cccc21 (stereo not drawn),-0.0386,0.0346,0.0781,0.0987,-0.0292,0.0476,0.0675,0.175,0.576,0.59,0.612,0.612,0.521,0.568,0.6,0.609,-0.0853,-0.102,-0.143,-0.225,-0.307,-0.303,-0.319,-0.374
CCn1c(-c2nonc2N)nc2cnc(Oc3cccc(NC(=O)c4ccc(OCCN5CCOCC5)cc4)c3)cc21,-0.198,-0.145,-0.0619,0.0328,0.279,0.292,0.374,0.603,0.46,0.522,0.558,0.578,0.439,0.515,0.547,0.569,-0.232,-0.237,-0.286,-0.351,-0.202,-0.237,-0.215,-0.241
CC1(C)CCC(c2ccc(Cl)cc2)=C(CN2CCN(c3ccc(C(=O)NS(=O)(=O)c4ccc(N[C@H](CCN5CCOCC5)CSc5ccccc5)c(S(=O)(=O)C(F)(F)F)c4)cc3)CC2)C1 [ABT-263 (Navitoclax)],-0.0296,-0.00166,0.0241,0.15,0.115,0.591,0.816,0.904,0.568,0.593,0.605,0.604,0.984,0.983,0.983,0.983,0.116,0.0668,0.0479,-0.0157,0.977,0.976,0.975,0.974
c1ccc(-c2nn3c(c2-c2ccnc4cc(OCCN5CCOCC5)ccc24)CCC3)nc1,0.0114,0.0692,0.139,0.155,-0.0195,0.0208,0.0497,0.121,0.46,0.581,0.585,0.558,0.237,0.413,0.439,0.459,-0.0878,-0.000924,-0.142,-0.487,-0.472,-0.252,-0.3,-0.522
CCC1=C[C@@H]2CN(C1)Cc1c([nH]c3ccccc13)[C@@](C(=O)OC)(c1cc3c(cc1OC)N(C)[C@H]1[C@@](O)(C(=O)OC)[C@H](OC(C)=O)[C@]4(CC)C=CCN5CC[C@]31[C@@H]54)C2 [Vinorelbine (Navelbine)],0.489,0.544,0.598,0.621,0.975,0.98,0.983,0.988,0.928,0.949,0.961,0.969,0.967,0.978,0.982,0.987,0.907,0.914,0.922,0.926,0.949,0.964,0.968,0.972
"Cc1cc(Nc2cc(N3CCN(C)CC3)nc(Sc3ccc(NC(=O)C4CC4)cc3)n2)n[nH]1 [VX-680 (MK-0457, Tozasertib)]",-0.00926,0.0675,0.118,0.172,0.272,0.279,0.311,0.494,0.594,0.628,0.652,0.658,0.458,0.547,0.616,0.727,-0.0364,-0.0738,-0.11,-0.195,-0.135,-0.125,-0.0167,0.173
